The text below walks through data of the antibiotic and cytotoxicity screens of Wong et al. (2023).

SMILES strings stand for the structures. Screen size: about 39,000 compounds; about 3,300 (8.5%) were called active. Shown is part of a subset that was picked to be rich in actives.

The experiment deals with HepG2. The experiment is described as follows: cytotoxicity call (relative viability < 0.9). The settings on record: 10 µM.
With `CC(C)NC(=O)Nc1ccc2c(c1)C(=O)N([C@H](C)CO)C[C@@H](C)[C@@H](CN(C)Cc1ccc(-c3ccccc3)cc1)O2`, the cytotoxicity call is “inactive”.

With `CC(C)CC#Cc1cnc2c(c1)C(=O)N([C@H](C)CO)C[C@@H](C)[C@H](CN(C)S(=O)(=O)c1cccs1)O2`, the cytotoxicity call was “inactive”. Consider `CO[C@H]1CN(C)C(=O)c2cc(NC(=O)CC(F)(F)F)ccc2OC[C@@H](C)N(S(=O)(=O)c2cn(C)cn2)C[C@@H]1C`, for which the cytotoxicity call was “inactive”. For the compound `CNC[C@@H]1Oc2ccc(NC(=O)Cn3cnnn3)cc2C(=O)N([C@H](C)CO)C[C@@H]1C`, the cytotoxicity call was “inactive”. As to `COCC(=O)N(C)C[C@@H]1Oc2cc(-c3ccc(C#N)cc3)ccc2S(=O)(=O)N([C@H](C)CO)C[C@@H]1C`, the cytotoxicity call is “inactive”. With `O=C(C[C@H]1C=C[C@@H](NC(=O)CN2CCOCC2)[C@H](CO)O1)NCc1cccc(F)c1`, the cytotoxicity call is “inactive”. Regarding `C=CC[C@@H](CC(=O)N(CCO)Cc1ccccc1)C(=O)NC[C@@H](OC(=O)[C@@H](CC=C)Cc1ccc(F)cc1)c1ccccc1`, the cytotoxicity call is “inactive”. Regarding `Cc1noc(C)c1NC(=O)Nc1cccc2c1O[C@@H](CN(C)Cc1ccc(-c3ccccc3)cc1)[C@@H](C)CN([C@H](C)CO)C2=O`, the cytotoxicity call was “inactive”.

`C[C@H]1CN([C@@H](C)CO)C(=O)c2cc(NC(=O)NC3CCCCC3)ccc2O[C@@H]1CN(C)S(=O)(=O)c1cn(C)cn1`: the cytotoxicity call was “inactive”.

In the case of `O=C(O)CC[C@H]1CCC(=O)N1`, the cytotoxicity call was “inactive”.

On to `S=c1cc(-c2ccccc2)oc(-c2ccccc2)c1`, for which the cytotoxicity call is “active”.

For the compound `NC[C@@H]1O[C@H](C23CC4CC(CC(C4)C2)C3)Cc2c1ccc(O)c2O`, the cytotoxicity call was “inactive”. With `C[C@H](CO)N1C[C@H](C)[C@@H](CN(C)Cc2ccc(-c3ccccc3)cc2)Oc2ccc(NC(=O)Cc3cn(C)c4ccccc34)cc2C1=O`, the cytotoxicity call is “inactive”. In the case of `CCS(=O)(=O)NCC[C@@H]1CC[C@@H](NC(=O)Cc2ccccn2)[C@@H](CO)O1`, the cytotoxicity call is “inactive”. For `C[C@@H]1CN([C@@H](C)CO)C(=O)c2cc(NC(=O)CCN3CCOCC3)ccc2O[C@H]1CN(C)C(=O)Nc1ccc2c(c1)OCO2`, the cytotoxicity call is “inactive”. For `COc1c(O[C@@H]2O[C@H](CO)[C@@H](O)[C@H](O)[C@H]2O)cc2oc(-c3ccc(O)c(O)c3)c(O)c(=O)c2c1O` the value was “inactive”; for `COc1ccc(S(=O)(=O)N(C)C[C@@H]2OCCCC[C@H](C)Oc3ccc(NC(=O)Nc4c(C)noc4C)cc3C(=O)N([C@@H](C)CO)C[C@H]2C)cc1`, “inactive”. `O=C(C1=C[C@H](c2coc3ccccc3c2=O)C[C@H](OCc2ccc(CO)cc2)O1)N1CCCCCCC1`: the cytotoxicity call was “inactive”. With `COc1ccc(S(=O)(=O)N(C)C[C@H]2Oc3c(NS(C)(=O)=O)cccc3C(=O)N([C@@H](C)CO)C[C@H]2C)cc1`, the cytotoxicity call is “inactive”. For the compound `CCS(=O)(=O)NCC[C@H]1CC[C@H](NS(=O)(=O)c2ccccc2C)[C@@H](CO)O1`, the cytotoxicity call is “inactive”. As for `COc1ccc(NC(=O)Nc2ccc3c(c2)C(=O)N([C@H](C)CO)C[C@H](C)[C@@H](CN(C)Cc2ccc(C(F)(F)F)cc2)OCCCC[C@@H](C)O3)cc1`, the cytotoxicity call was “inactive”. To `CC(C)(C)[S@@](=O)N1Cc2cc(C(=O)N3CCCCC3)nc(-c3cccc(-c4cccc(C#N)c4)c3)c2[C@H]1CCO` belongs “inactive”. In the case of `C[C@H](CO)N1C[C@H](C)[C@H](CN(C)Cc2ccc(C(F)(F)F)cc2)OCCCC[C@H](C)Oc2ccc(NC(=O)Nc3ccc4c(c3)OCO4)cc2C1=O`, the cytotoxicity call is “inactive”. As for `C[C@H](CO)N1C[C@H](C)[C@H](CN(C)Cc2ccc(-c3ccccc3)cc2)Oc2ccc(NC(=O)Nc3ccc4c(c3)OCO4)cc2CC1=O`, the cytotoxicity call was “active”. For `C[C@@H]1CN([C@@H](C)CO)S(=O)(=O)c2ccc(C#CCN(C)C)cc2O[C@H]1CN(C)C` the value was “inactive”; for `COc1ccc(S(=O)(=O)N(C)C[C@H]2Oc3ccc(NS(=O)(=O)c4c(C)noc4C)cc3C(=O)N([C@H](C)CO)C[C@H]2C)cc1`, “inactive”; for `O=c1[nH]c(=O)c2cc(Br)ccc2[nH]1`, “active”.

Regarding `C[C@H](CO)N1C[C@H](C)[C@@H](CN(C)S(=O)(=O)c2ccc(Cl)cc2)Oc2ccc(NC(=O)CCN3CCOCC3)cc2CC1=O`, the cytotoxicity call was “inactive”. To `C[C@@H]1CCCCO[C@@H](CN(C)Cc2ccc(Cl)c(Cl)c2)[C@@H](C)CN([C@H](C)CO)C(=O)c2cc(NS(=O)(=O)c3ccc(Cl)cc3)ccc2O1` belongs “inactive”; to `COc1ccccc1CNC(=O)C[C@@H]1C[C@@H]2c3cc(NC(=O)c4ccc5c(c4)OCO5)ccc3O[C@@H]2[C@H](CO)O1`, “inactive”; to `C[C@H](CO)N1C[C@H](C)[C@@H](CN(C)C(=O)c2cccc(F)c2)Oc2cc(-c3ccncc3)ccc2S1(=O)=O`, “inactive”. In the case of `COCC(=O)N1C[C@H](C)[C@@H](OC)CN(C)C(=O)c2ccc(NC(=O)Nc3ccccc3)cc2OC[C@H]1C`, the cytotoxicity call was “inactive”. Turning to `C[C@H]1CN([C@@H](C)CO)C(=O)c2cc(NS(=O)(=O)c3cn(C)cn3)ccc2O[C@H]1CN(C)C(=O)Nc1ccc2c(c1)OCO2`, the cytotoxicity call was “inactive”. With `O=C(C1=C[C@@H](c2ccsc2)C[C@@H](OCCCCO)O1)N1CCN(Cc2ccc3c(c2)OCO3)CC1`, the cytotoxicity call was “inactive”. On to `C[C@@H]1CN([C@@H](C)CO)C(=O)c2cc(C#CCN(C)C)cnc2O[C@H]1CN(C)C(=O)c1ccc2c(c1)OCO2`, for which the cytotoxicity call is “inactive”.

Take `C=CCC[C@@H](Cc1ccc(F)cc1)C(=O)OC[C@@H](Cc1c[nH]c2ccccc12)NC(=O)[C@H](CC=C)CC(=O)N[C@@H](CO)Cc1ccccc1`: the cytotoxicity call is “inactive”. To `COc1ccc(NC(=O)N(C)C[C@H]2OCCCC[C@H](C)Oc3ccc(NS(=O)(=O)c4ccc(OC)cc4)cc3C(=O)N([C@@H](C)CO)C[C@H]2C)cc1` belongs “inactive”; to `COc1ccc(S(=O)(=O)Nc2cccc3c2O[C@H](CN(C)Cc2ccc(Cl)c(Cl)c2)[C@H](C)CN([C@@H](C)CO)C3=O)cc1`, “active”. To `C[C@@H]1CCCCO[C@H](CN(C)Cc2ccc(Cl)c(Cl)c2)[C@H](C)CN([C@@H](C)CO)C(=O)c2cc(NS(=O)(=O)c3ccccc3)ccc2O1` belongs “inactive”; to `C[C@H]1CN([C@@H](C)CO)C(=O)c2cc(NC(=O)Nc3ccc(C(F)(F)F)cc3)ccc2O[C@@H]1CN(C)Cc1ccc2c(c1)OCO2`, “active”; to `CC(=O)NCCCC[C@@H]1NC(=O)[C@H]2C[C@@H](C(=O)NCCCC[N+](C)(C)C)[C@@H](c3ccc(O)cc3)N2C1=O`, “active”. Regarding `CCCN(C)C[C@H]1OCCCC[C@H](C)Oc2ccc(NC(=O)Nc3ccc(F)cc3)cc2C(=O)N([C@@H](C)CO)C[C@H]1C`, the cytotoxicity call was “inactive”. For `COc1cc(CO)cc(I)c1O[C@H]1C=C(C(=O)NCCO)C[C@@H](NCc2ccc(F)cc2)[C@@H]1O` the value was “inactive”. On to `CCOc1cc2ncc(C#N)c(Nc3ccc(OCc4ccccn4)c(Cl)c3)c2cc1NC(=O)/C=C/[C@H]1CCCN1C`, for which the cytotoxicity call was “active”. In the case of `O=C1c2ccccc2[C@@]2(Cc3ccccc3N(Cc3ccccc3)C2=O)[C@H](c2ccc(CO)cc2)N1Cc1ccccc1C(F)(F)F`, the cytotoxicity call is “inactive”. Regarding `C[C@@H]1CN([C@@H](C)CO)C(=O)c2cc(NC(=O)Nc3ccc(F)cc3)ccc2O[C@@H](C)CCCCO[C@H]1CN(C)CC1CCCCC1`, the cytotoxicity call is “active”. In the case of `C[C@@H]1CN([C@@H](C)CO)C(=O)c2cc(NS(=O)(=O)c3ccc(F)cc3)ccc2O[C@@H](C)CCCCO[C@@H]1CN(C)S(=O)(=O)c1ccc(Cl)cc1`, the cytotoxicity call is “inactive”. As for `O=C(NO)c1cn(CC(=O)N2CCC3(CC2)C(=O)NCN3c2ccccc2)nn1`, the cytotoxicity call is “inactive”. As for `CN(C)S(=O)(=O)N(C)c1ccccc1`, the cytotoxicity call is “inactive”.

In the case of `COc1ccc(CN(C)C[C@@H]2OCCCC[C@@H](C)Oc3ccc(NC(=O)Nc4ccc(C(F)(F)F)cc4)cc3C(=O)N([C@H](C)CO)C[C@H]2C)cc1`, the cytotoxicity call was “active”. For `C[C@@H]1CN([C@H](C)CO)C(=O)c2cccc(NC(=O)C3CCCCC3)c2O[C@H]1CN(C)Cc1ccc(C(=O)Nc2ccccc2N)cc1` the value was “inactive”.
